# Screening data deposited in PubChem by several laboratories.
# L major viab: Leishmania major promastigote growth inhibition; actives 9% (n = 200,000); Leishmania major promastigotes, resazurin fluorescence viability; inhibition, % at 10 µM; in the data active means inhibition above about 50%;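 further: promastigotes grown with compound for 44 hours at 28 °C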
# HCT116 PTEN-null: PTEN-deleted cell growth suppression; HCT116 PTEN-null viability, CellTiter-Glo, 60 h; stronger effect = lower value; viability, % at 10 µM; actives 1.2% (n = 140,000); AID 827;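 active means viability at or below a set limit, 4 SD under the median of all tested compounds, cut at about 3.7% in these data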;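 further: PTEN knockout HCT116 line with beta catenin targeted HCT116 as companion control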
# Insulin prom inh: TRM-6 insulin promoter activity inhibition; TRM-6 cells (human fetal islet line), insulin promoter-eGFP reporter, imaging; reporter expression induced with tamoxifen; inhibition, % at 2 µM; actives 0.9% (n = 130,000);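 active means inhibition above the mean plus 3 SD, with well images judged a real hit on visual review, cut at about 60% in these data, passing the limit was not always enough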
# Insulin prom up: MIN6 insulin promoter up-regulation; actives 0.3% (n = 190,000); z-score at 5 µM; MIN6 insulin promoter-GFP reporter, high-content imaging; stronger effect = higher value;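 active means z-score above 3 at 5 µM with at least 500 cells counted in the well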
# bCat KO growth: beta-catenin-lacking colon tumor cell growth suppression; AID 818; actives 1.5% (n = 140,000); viability, % at 10 µM; HCT116 beta-catenin knockout viability, CellTiter-Glo, 60 h; stronger effect = lower value;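 active means viability at or under a set limit, the compound median less 4 SD, cut at about 6% in these data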;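 further: 0% = Hyamine 1622 control at 20 µM and 100% = untreated cell control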
# Autophagy mod: alters autophagy in cells; MEF GFP-LC3 puncta imaging; test concentration mostly 10 µM; calls only at 10 µM (by protocol); actives 0.98% (n = 190,000); AID 463193;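 active means percentage of spot-positive cells more than 3 SD above its plate mean, without a fluorescence outlier flag or 80% toxicity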;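 further: spot-positive cell cutoff set from DMSO-treated cells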
# * = called active by the depositor; i = inactive; ? = inconclusive; . = no result given; + = active, no number; ! = a repeat was not active. Rows were chosen to be rich in hits. Some 9.6% of all compounds tested hit in one or more screens of this group.
SMILES,L major viab,HCT116 PTEN-null,Insulin prom inh,Insulin prom up,bCat KO growth,Autophagy mod
O=[N+]([O-])c1ccc(NCCNS(=O)(=O)c2ccccc2)c(C(F)(F)F)c1,79*,78,-29,-0.31,83,i
Cc1cccc(NC(=O)CSc2nnc(NC(=O)CN3CCCCC3)s2)c1,-6,100,.,-2.6,94,i
Cc1[nH]c(=O)[nH]c(=O)c1S(=O)(=O)Nc1ccc(Oc2ccccc2)cc1,-14,102,60,0.35,94,i
CCOc1cc(/C=C2\C(=O)N(Cc3ccc(C)cc3)C(C)=C2C(=O)OC)ccc1O,48,71,-40,-0.19,61,i
c1ccc(CSc2nnc3ccc(-c4ccncc4)nn23)nc1,10,.,.,0.01,.,i
CCc1ccc(NC(=O)CC2C(=O)N(c3ccc(C)cc3)C(=O)N2CCc2ccncc2)cc1 (centres undefined),51*,.,.,1.6,.,i
O=C(Nc1ccc(S(=O)(=O)N2CCCC2)cc1)c1ccc(CN2CCOCC2)cc1,7,.,.,0.48,18,i
Nc1nnc(-c2ccccc2)c(-c2ccccc2)n1,28,90,-56,.,90,i
Cc1nc(C)c(/C(O)=C\c2nc3ccc([N+](=O)[O-])cc3oc2=O)o1,.,.,.,1.1,.,.
CN(C(=O)c1ccccc1OC1CCN(S(C)(=O)=O)CC1)C1CCOC1 (centres undefined),-2,.,4,.,.,i
Cc1cc(C)c2c(N)c(C(=O)c3ccc(Cl)cc3)sc2n1,71*,78,72*,-1.1,86,i
COc1ccccc1N(C)S(=O)(=O)c1ccc(C(=O)OCC(=O)c2c[nH]c3ccccc23)cc1,100*,84,-17,0.55,81,i
Fc1ccc(-n2cc(CNCCc3cccnc3)c(-c3ccccc3Cl)n2)cc1,57*,.,.,-1.5,.,i
CC1C/C(=C/c2ccncc2)C(=O)/C(=C/c2ccncc2)C1 (centres undefined),101*,.,i,?,.,i
O=C(Nc1c(F)cccc1F)c1cnc(N2CCN(c3ccccn3)CC2)c2ccccc12,79*,32,25,.,29,i
CCCS(=O)(=O)N1CCN(c2ccccn2)CC1,-3,90,3,0.13,101,i
CC(C)CNC(C(=O)Nc1ccc([N+](=O)[O-])cc1Br)c1ccccc1 (centres undefined),79*,77,26,0,82,i
COc1ccc(OC)c(/C=C/C(=O)N(C)CC(=O)Nc2ccc(C)cc2)c1,2,96,0,-0.08,81,i
Cc1cc(/C=C(\C#N)C(=O)NCc2ccco2)c(C)n1C1CCCC1,72*,89,-53,0.19,100,i
O=C(Nc1ccccc1C(=O)N1CCNCC1)c1ccco1,-3,98,-74,.,97,i
CCC(=O)Nc1ccc(C(=O)OCC(=O)c2ccc(C)c([N+](=O)[O-])c2)cc1,-6,90,10,3.4*,102,i
CCCC(=O)NC(c1ccc2c(c1)OCO2)c1cc(Cl)c2cccnc2c1O (centres undefined),99*,5,.,0.04,4.1*,i
N#Cc1cn(CC(=O)O)c2ccccc12,-6,97,.,1.7,101,i
Cc1cccc(C(=O)NC(C(=O)Nc2nc(-c3ccccn3)cs2)C(C)C)c1 (centres undefined),98*,.,.,.,.,i
CCOc1cccc(NC(=O)C2CC(=O)N(C)C(=Nc3ccccc3)S2)c1 (centres undefined),20,57,-25,2.1,54,i
SMILES,L major viab,HCT116 PTEN-null,Insulin prom inh,Insulin prom up,bCat KO growth,Autophagy mod
O=C(CCCN1C(=O)/C(=C/c2cccs2)SC1=S)Nc1ccccn1,4,.,-60,.,.,i
O=C(c1ccc(COc2ccccc2Cl)o1)N1CCN(Cc2ccc3c(c2)OCO3)CC1,90*,94,19,-0.19,84,+!
Cn1c(N)c(C(=O)COC(=O)C2(c3ccccc3F)CCCC2)c(=O)n(C)c1=O,79*,82,.,0.46,93,i
O=C(Nc1ccccc1Br)C1CC(=O)N(c2ccc3c4c(cccc24)CC3)C1 (centres undefined),62*,31,19,0.21,33,i
c1ccc2oc(C3=NNC(=NC4CC4)SC3)cc2c1,0,99,.,-0.36,83,i
O=C1CC(c2ccco2)Cc2nc(Nc3nc(-c4ccccc4)c4ccccc4n3)ncc21 (centres undefined),0,3.5*,-6,-1.3,3.4*,i
CCOC(=O)c1[nH]c(C)c(CC(C)C)c1C,8,.,.,-0.17,.,i
Cc1ccc(Sc2c([N+](=O)[O-])c(C)nn2C)cc1,.,.,.,-0.03,.,.
CCOC(=O)c1c(NC(=S)Nc2ccccc2)sc2c1CCN(CC)C2,98*,75,-42,0.97,79,i
Cc1ccc(-n2nnnc2-c2nc3ccccc3s2)cc1,-1,99,-12,0.05,93,i
Cc1ccc(C)c(SCC(=O)OCC(=O)Nc2ccc(S(=O)(=O)N3CCOCC3)cc2)c1,3,100,45,0.13,83,i
N#Cc1nc(Cc2cccc3ccccc23)oc1NCCN1CCOCC1,72*,86,17,0.02,86,i
C=CCN(CC=C)CCOc1cccc2ccccc12,62*,92,-50,0.02,78,i
COc1ccc(C[C@H]2CN3C(=NC[C@H]3Cc3ccccc3)N2CCNC(=O)c2ccc(C)c(Br)c2)cc1,.,.,.,0.03,.,.
O=C(c1ccc(N2CCC3(CC2)OCCO3)c([N+](=O)[O-])c1)N1CCOCC1,-4,.,.,0.17,.,i
Cn1cc(S(=O)(=O)CC(=O)N2CCc3ccccc32)c2ccccc21,2,84,.,1.1,88,i
Cn1c(NC(=O)/C=C/c2ccc(Cl)c(Cl)c2)cc(=O)n(C)c1=O,-5,86,-5,-0.17,85,i
COC(=O)c1ccccc1NC(=S)N(Cc1ccc2c(c1)OCO2)Cc1cc2ccc(C)cc2[nH]c1=O,97*,78,0,-1.1,70,i
Cc1ccc(NC(=O)NC2CCCN2S(=O)(=O)c2ccc(Cl)cc2)cc1 (centres undefined),62*,87,10,-0.42,90,i
CCOC(=O)c1c[nH]n(-c2ccc(C)cc2)c1=O,2,.,.,.,.,i
O=C(CNC1CCCCCC1)Nc1ccc(N2CCCC2)cc1,19,63,.,0.59,66,i
CC1CN(CCCSc2ccc(Cl)cc2)CC(C)O1 (centres undefined),85*,.,.,0.12,.,i
O=C(Cc1c(Cl)cccc1Cl)Nc1cccc(S(=O)(=O)N2CCOCC2)c1,18,.,-73,.,.,i
Cc1ccccc1-c1nc(CN2CCCC(C(=O)NCCCN3CCOCC3)C2)c(C)o1 (centres undefined),18,92,-93,.,82,i
